Results filed as inconclusive are left out. Active and inactive are the calls of the source. Unless noted, calls come from the whole dose curve.
Legend:
[1] = qHTS assay to identify small molecule antagonists of the estrogen receptor beta (ER-beta) signaling pathway - cell viability counter screen (AID 1259382; active = well fitted curve in the direction sought with a large enough effect in the repeat runs; an effect the other way counts as inactive or inconclusive;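 note: HEK293T cells carrying ER-beta-UAS-bla reporter stimulated with estradiol; series mostly up to about 92 µM; nearly all actives have a fitted effect of over 55% in size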)
Method in brief: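 ER-beta-UAS-bla HEK293T cells (2,000/well, 2% charcoal-stripped FBS) were pre-incubated 6 hr at 37C, then given compound plus 1nM final 17-beta-estradiol for 16 hr. Viability was read in the same wells by CellTiter-Glo luminescence after 30 min at room temperature.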

[2] = molecular target: Estrogen receptor (Homo sapiens) (UniProt P03372); assay: qHTS assay to identify small molecule agonists of the estrogen receptor alpha (ER-alpha) signaling pathway in the presence of an antagonist (AID 1259383); note: nearly all actives have a fitted effect of over 15% in size; note: potency is the fitted concentration of half-maximal effect; for activation: top concentration of the series differs between compounds
Method in brief: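 VM7Luc4E2 cells (endogenous full-length ER-alpha, 4×ERE-luciferase) were precultured 5 days in phenol red-free medium with 10% charcoal-stripped FBS, given 10.0nM ICI-182,780 (final), then treated with compounds at 15 concentrations for 22hr at 37C; luminescence read with ONE-Glo.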

[3] = qHTS assay to identify small molecule agonists or antagonists of the thyroid stimulating hormone receptor (TSHR) signaling pathway - wild type cell line counter screen (AID 1259384)
Method in brief: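 Counter screen in untransfected Hek293: compounds (15-point titration, triplicate) plus phosphodiesterase inhibitor Ro20-1724 added after 18 h plating; 30 min RT. Intracellular cAMP via competitive d2/cryptate immunoassay, 1 h incubation.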

[4] = molecular target: Thyrotropin receptor (Homo sapiens) (UniProt P16473); assay: qHTS assay to identify small molecule antagonists of the thyroid stimulating hormone receptor (TSHR) signaling pathway (AID 1259385); note: nearly all actives have a fitted effect of over 20% in size
Method in brief: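 Antagonist mode: compound-treated TSHR-expressing HEK293 cells were stimulated with 1.5 ng/mL TSH (final) in presence of Ro20-1724 for 30 min at RT. HTRF cAMP detection after 1 h; each compound tested at 15 concentrations, triplicate.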

[5] = qHTS assay to identify small molecule agonists of the estrogen receptor alpha (ER-alpha) signaling pathway in the presence of an antagonist - cell viability counter screen (AID 1259386; active = well fitted curve in the direction sought with a large enough effect in the repeat runs; an effect the other way counts as inactive or inconclusive;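 note: series mostly up to about 92 µM; cells exposed to compounds for 22 h at 37 °C before the viability read; nearly all actives have a fitted effect of over 30% in size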)
Method in brief: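 VM7Luc4E2 cells (endogenous full-length ER-alpha, 4×ERE-luciferase) were held 5 days in phenol red-free medium with 10% charcoal-stripped FBS, plated, then given 10.0nM ICI-182,780 and compounds at 15 concentrations for 22hr at 37C; viability read by CellTiter-Fluor fluorescence.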

[6] = molecular target: Progesterone receptor (Homo sapiens) (UniProt P06401); assay: qHTS assay to identify small molecule agonists of the progesterone receptor (PR) signaling pathway (AID 1346784); note: nearly all actives have a fitted effect of over 30% in size; note: potency is the fitted concentration of half-maximal effect
Method in brief: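 Agonist qHTS: compounds pinned onto 3,000 PR-UAS-bla HEK 293T cells per well in charcoal-stripped serum medium, 16hr at 37C, then beta-lactamase activity measured by LiveBLAzer FRET fluorescence after 2 hours at room temperature.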

[7] = molecular target: Progesterone receptor (Homo sapiens) (UniProt P06401); assay: qHTS assay to identify small molecule antagonists of the progesterone receptor (PR) signaling pathway (AID 1346795; active = well fitted inhibition curve with a large enough effect in the signal ratio in the repeat runs, not every such curve was filed as active; the % refers to the signal ratio)
Method in brief: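 Antagonist mode with agonist R5020 at 1 nM final and 16 hr incubation at 37C. Reporter was beta-lactamase driven by UAS in HEK293T (PR-UAS-bla), 2% charcoal-stripped serum; signal from LiveBLAzer FRET substrate, 2 hr at room temperature.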

[8] = qHTS assay to identify small molecule antagonists of the progesterone receptor (PR) signaling pathway - cell viability counter screen (AID 1346798; active = well fitted curve in the direction sought with a large enough effect in the repeat runs; an effect the other way counts as inactive or inconclusive; note: series mostly up to about 92 µM; nearly all actives have a fitted effect of over 50% in size)
Method in brief: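 Cytotoxicity read as CellTiter-Glo luminescence (30 min, room temperature) in the same wells as the beta-lactamase readout. HEK293T PR-UAS-bla cells in charcoal-stripped 2% FBS received compound and R5020, then 16 h at 37C, 5% CO2.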

[9] = qHTS assay to identify small molecule agonists of the progesterone receptor (PR) signaling pathway - cell viability counter screen (AID 1346799); note: nearly all actives have a fitted effect of over 45% in size
Method in brief: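 Cytotoxicity measured by CellTiter-Glo luminescence (30 min, RT) in the same wells as the PR beta-lactamase agonist read. Those HEK293T cells had 16 h compound treatment at 37 C in 2% charcoal-stripped FBS medium.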

[10] = qHTS assay to identify small molecule antagonists of the TGF-beta/Smad signaling pathway - cell viability counter screen (AID 1346824; active = well fitted curve in the direction sought with a large enough effect in the repeat runs; an effect the other way counts as inactive or inconclusive; note: nearly all actives have a fitted effect of over 50% in size)
Method in brief: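 Cytotoxicity counter-screen run in the same wells as the beta-lactamase Smad reporter read: CellTiter-Glo luminescence after 30 min at room temperature. HEK 293T SBE-bla cells had 5 hr compound exposure at 37 C with TGF-beta1 (0.25 ng/mL stock).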
% is set by controls: 0 for no effect and ±100 for the full control effect.

Chain of Progesterone receptor (Homo sapiens) (P06401 whole entry, looked up): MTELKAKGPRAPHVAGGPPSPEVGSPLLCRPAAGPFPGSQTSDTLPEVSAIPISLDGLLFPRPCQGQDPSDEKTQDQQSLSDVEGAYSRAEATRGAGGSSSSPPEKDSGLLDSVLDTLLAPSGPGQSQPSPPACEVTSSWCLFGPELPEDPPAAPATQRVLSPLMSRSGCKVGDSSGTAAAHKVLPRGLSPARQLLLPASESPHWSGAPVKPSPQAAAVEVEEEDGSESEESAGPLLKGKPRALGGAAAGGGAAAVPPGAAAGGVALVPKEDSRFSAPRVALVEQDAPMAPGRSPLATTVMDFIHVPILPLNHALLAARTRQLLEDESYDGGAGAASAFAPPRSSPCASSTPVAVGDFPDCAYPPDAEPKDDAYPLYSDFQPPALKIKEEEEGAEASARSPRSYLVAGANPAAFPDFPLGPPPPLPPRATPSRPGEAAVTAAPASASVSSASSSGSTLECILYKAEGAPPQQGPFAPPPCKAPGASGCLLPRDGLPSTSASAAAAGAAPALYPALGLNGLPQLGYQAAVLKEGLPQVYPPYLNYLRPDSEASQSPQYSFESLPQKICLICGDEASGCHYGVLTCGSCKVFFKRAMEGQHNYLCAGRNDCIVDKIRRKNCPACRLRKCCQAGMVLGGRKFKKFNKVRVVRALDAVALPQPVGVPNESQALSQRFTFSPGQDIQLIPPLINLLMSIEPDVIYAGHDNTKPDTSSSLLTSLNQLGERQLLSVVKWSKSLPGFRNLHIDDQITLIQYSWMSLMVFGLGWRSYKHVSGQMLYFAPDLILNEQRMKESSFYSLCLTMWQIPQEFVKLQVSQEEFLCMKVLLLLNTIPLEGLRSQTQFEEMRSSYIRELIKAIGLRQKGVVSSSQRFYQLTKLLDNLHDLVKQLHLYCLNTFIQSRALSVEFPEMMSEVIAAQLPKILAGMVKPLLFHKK
Chain of Estrogen receptor (Homo sapiens) (P03372 whole entry, looked up): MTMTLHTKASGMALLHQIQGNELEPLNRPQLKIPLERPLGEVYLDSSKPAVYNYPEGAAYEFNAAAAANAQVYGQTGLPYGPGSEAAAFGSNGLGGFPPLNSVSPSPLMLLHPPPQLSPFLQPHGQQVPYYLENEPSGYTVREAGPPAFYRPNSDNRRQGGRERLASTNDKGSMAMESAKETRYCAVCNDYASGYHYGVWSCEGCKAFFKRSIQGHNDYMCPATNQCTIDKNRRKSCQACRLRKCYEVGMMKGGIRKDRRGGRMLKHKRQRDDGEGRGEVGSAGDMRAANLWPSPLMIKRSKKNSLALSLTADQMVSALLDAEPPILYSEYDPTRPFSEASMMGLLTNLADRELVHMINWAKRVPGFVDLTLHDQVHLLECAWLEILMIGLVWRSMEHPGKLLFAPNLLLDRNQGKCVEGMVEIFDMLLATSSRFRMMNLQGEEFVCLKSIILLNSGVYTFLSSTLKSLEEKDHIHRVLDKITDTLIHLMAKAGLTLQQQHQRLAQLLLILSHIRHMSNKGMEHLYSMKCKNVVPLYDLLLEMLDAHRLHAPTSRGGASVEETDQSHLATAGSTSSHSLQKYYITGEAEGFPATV
Chain of Thyrotropin receptor (Homo sapiens) (P16473 whole entry, looked up): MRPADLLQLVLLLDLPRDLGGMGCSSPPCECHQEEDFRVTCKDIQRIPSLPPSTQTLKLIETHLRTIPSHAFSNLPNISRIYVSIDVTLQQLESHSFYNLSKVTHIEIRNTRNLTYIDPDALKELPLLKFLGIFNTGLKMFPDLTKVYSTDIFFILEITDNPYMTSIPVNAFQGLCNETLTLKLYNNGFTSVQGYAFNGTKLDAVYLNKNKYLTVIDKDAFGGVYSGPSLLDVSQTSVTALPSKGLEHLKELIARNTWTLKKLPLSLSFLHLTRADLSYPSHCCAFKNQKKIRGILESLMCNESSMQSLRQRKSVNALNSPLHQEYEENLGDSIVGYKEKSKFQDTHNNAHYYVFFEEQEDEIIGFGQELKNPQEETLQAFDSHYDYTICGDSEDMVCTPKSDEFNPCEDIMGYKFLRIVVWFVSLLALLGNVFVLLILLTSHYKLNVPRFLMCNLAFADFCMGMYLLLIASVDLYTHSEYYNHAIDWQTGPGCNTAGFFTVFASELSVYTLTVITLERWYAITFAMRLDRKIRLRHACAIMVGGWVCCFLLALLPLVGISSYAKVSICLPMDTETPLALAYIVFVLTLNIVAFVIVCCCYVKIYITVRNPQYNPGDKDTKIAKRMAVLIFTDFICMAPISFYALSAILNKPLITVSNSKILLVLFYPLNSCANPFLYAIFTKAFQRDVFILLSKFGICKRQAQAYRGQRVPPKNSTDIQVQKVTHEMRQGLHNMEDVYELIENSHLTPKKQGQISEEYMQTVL

Cc1cc(=O)oc2cc(O[C@@H]3SC[C@@H](O)[C@H](O)[C@H]3O)ccc12
inactive: outcome [1] | Potency [2] | outcome [3] | outcome [4] | outcome [5] | Potency [6] | Potency [7] | outcome [8] | Potency [9] | outcome [10]

Clc1cc(Cl)c(Cl)c(Cl)c1Cl
inactive: outcome [1] | Potency [2] | outcome [3] | outcome [4] | outcome [5] | Potency [6] | Potency [7] | outcome [8] | Potency [9] | outcome [10]

C[C@@H]1CC[C@@]2(OC1)O[C@H]1C[C@H]3[C@@H]4CC[C@H]5C[C@@H](O)CC[C@]5(C)[C@H]4CC(=O)[C@]3(C)[C@H]1[C@@H]2C
inactive: activity change, negative = cytotoxicity [1] 3.19% [at 8.39 µM] | activation [2] 0.597% [at 8.39 µM] | cAMP activity change [3] -0.224% [at 8.39 µM] | activity change, negative = inhibition [4] -0.41% [at 8.39 µM] | activity change, negative = cytotoxicity [5] 0.111% [at 8.39 µM] | activation [6] -0.697% [at 8.39 µM] | activity change, negative = inhibition [7] 17.4% [at 8.39 µM] | activity change, negative = cytotoxicity [8] 12.3% [at 8.39 µM] | activity change, negative = cytotoxicity [9] 3.64% [at 8.39 µM]

O=C(O)Cc1c(Cl)ccc(Cl)c1Cl
inactive: outcome [1] | Potency [2] | outcome [3] | outcome [4] | outcome [5] | Potency [6] | Potency [7] | outcome [8] | Potency [9]

CCCCOCCCC
inactive: outcome [1] | Potency [2] | outcome [3] | outcome [4] | outcome [5] | Potency [6] | Potency [7] | outcome [8] | Potency [9] | outcome [10]

CCCCCCCOC(C)=O
inactive: outcome [1] | Potency [2] | outcome [3] | outcome [4] | outcome [5] | Potency [6] | Potency [7] | outcome [8] | Potency [9] | outcome [10]

C/C=C(\C)C=O
active: Potency [6] 21.8 µM
inactive: outcome [1] | Potency [2] | outcome [3] | outcome [4] | outcome [5] | Potency [7] | outcome [8] | Potency [9] | outcome [10]

CCCCCCCCCCCCCC(=O)OCC
inactive: outcome [1] | Potency [2] | outcome [3] | outcome [4] | outcome [5] | Potency [6] | Potency [7] | outcome [8] | Potency [9]

O=C(O)/C=C(\CC(=O)O)C(=O)O
inactive: outcome [1] | Potency [2] | outcome [3] | outcome [4] | outcome [5] | Potency [6] | Potency [7] | outcome [8] | Potency [9]

Cc1ccc(Br)cc1
inactive: outcome [1] | Potency [2] | outcome [3] | outcome [4] | outcome [5] | Potency [6] | Potency [7] | outcome [8] | Potency [9] | outcome [10]

CC1(C)S[C@@H]2[C@H](NC(=O)Cc3ccccc3)C(=O)N2[C@H]1C(=O)O (tested in a mixture with another compound)
inactive: outcome [1] | Potency [2] | outcome [3] | outcome [4] | outcome [5] | Potency [6] | Potency [7] | outcome [8] | Potency [9]

C=CCn1cc[n+](C)c1
inactive: outcome [1] | Potency [2] | outcome [3] | outcome [4] | outcome [5] | Potency [6] | Potency [7] | outcome [8] | Potency [9] | outcome [10]

O=Cc1ccc(C(=O)O)cc1
inactive: outcome [1] | Potency [2] | outcome [3] | outcome [4] | outcome [5] | Potency [6] | Potency [7] | outcome [8] | Potency [9]

CCCCCCCCCCCCCCBr
inactive: outcome [1] | Potency [2] | outcome [3] | outcome [4] | outcome [5] | Potency [6] | Potency [7] | outcome [8]

CCCCN(CCCC)CCCCCCN(CCCC)CCCC
inactive: outcome [1] | Potency [2] | outcome [3] | outcome [4] | outcome [5] | Potency [6] | Potency [7] | outcome [8] | Potency [9] | outcome [10]

Cc1ccccc1C#N
inactive: outcome [1] | Potency [2] | outcome [3] | outcome [4] | outcome [5] | Potency [6] | Potency [7] | outcome [8] | Potency [9] | outcome [10]

C/C(=N\O)c1ccc(OCC(=O)N2CCCCC2)cc1
inactive: outcome [1] | Potency [2] | outcome [3] | outcome [4] | outcome [5] | Potency [6] | Potency [7] | outcome [8] | Potency [9] | outcome [10]

CCC(=O)OCCOc1ccccc1
inactive: outcome [1] | Potency [2] | outcome [3] | outcome [4] | outcome [5] | Potency [6] | Potency [7] | outcome [8] | Potency [9] | outcome [10]

C/C(Cl)=C/CCl
inactive: outcome [1] | Potency [2] | outcome [3] | outcome [4] | outcome [5] | Potency [6] | Potency [7] | outcome [8] | Potency [9] | outcome [10]

COCCCOc1cc(C[C@@H](C[C@H](N)[C@@H](O)C[C@H](C(=O)NCC(C)(C)C(N)=O)C(C)C)C(C)C)ccc1OC
inactive: outcome [1] | Potency [2] | outcome [3] | outcome [4] | outcome [5] | Potency [6] | Potency [7] | outcome [8] | Potency [9] | outcome [10]

CC(C)(C)c1ccc(C(=O)CCCCl)cc1
active: Potency [2] 7.5 µM
inactive: outcome [1] | outcome [3] | outcome [4] | outcome [5] | Potency [6] | Potency [7] | outcome [8] | Potency [9] | outcome [10]

CC(=O)Nc1ccc(S(=O)(=O)Nc2cc(C)on2)cc1
inactive: outcome [1] | Potency [2] | outcome [3] | outcome [4] | outcome [5] | Potency [6] | Potency [7] | outcome [8] | Potency [9] | outcome [10]

C/C=C(\C)C(=O)OC/C=C(\C)CCC=C(C)C
inactive: outcome [1] | Potency [2] | outcome [3] | outcome [4] | outcome [5] | Potency [6] | Potency [7] | outcome [8] | Potency [9] | outcome [10]
